High-throughput results: PubChem BioAssay, The Scripps Research Institute Molecular Screening Center
ABHD5 PLIN5 PPI: ABHD5-PLIN5 interaction inhibitors, primary screen, cell lysate, split luciferase complementation, luminescence | Split G. princeps luciferase complementation, 4 h | inhibition, % at 4 µM | 0.78% of 360,000 active | AID 602281, 2012;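 active = inhibition above the mean inhibition across every tested compound plus 3 SD, cut at about 22% in these data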;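 also: 0% = DMSO only wells and the 100% control is not disclosed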
TLR4 MyD88 comp: inhibitors of TLR4-MyD88 association in cells, primary screen, cell-based, HeLa CL3-4, BLA complementation, FRET ratio; Toll-like receptor 4 (Homo sapiens) + Myeloid differentiation primary response protein …; inhibition, % at 8.4 µM; HeLa CL3-4 TLR4/MyD88 BLA complementation; 0.18% of 200,000 active; in the data active = inhibition above about 25%;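 also: 0% = vehicle and 100% = reference inhibitor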
Target sequence (O00206 whole entry, looked up): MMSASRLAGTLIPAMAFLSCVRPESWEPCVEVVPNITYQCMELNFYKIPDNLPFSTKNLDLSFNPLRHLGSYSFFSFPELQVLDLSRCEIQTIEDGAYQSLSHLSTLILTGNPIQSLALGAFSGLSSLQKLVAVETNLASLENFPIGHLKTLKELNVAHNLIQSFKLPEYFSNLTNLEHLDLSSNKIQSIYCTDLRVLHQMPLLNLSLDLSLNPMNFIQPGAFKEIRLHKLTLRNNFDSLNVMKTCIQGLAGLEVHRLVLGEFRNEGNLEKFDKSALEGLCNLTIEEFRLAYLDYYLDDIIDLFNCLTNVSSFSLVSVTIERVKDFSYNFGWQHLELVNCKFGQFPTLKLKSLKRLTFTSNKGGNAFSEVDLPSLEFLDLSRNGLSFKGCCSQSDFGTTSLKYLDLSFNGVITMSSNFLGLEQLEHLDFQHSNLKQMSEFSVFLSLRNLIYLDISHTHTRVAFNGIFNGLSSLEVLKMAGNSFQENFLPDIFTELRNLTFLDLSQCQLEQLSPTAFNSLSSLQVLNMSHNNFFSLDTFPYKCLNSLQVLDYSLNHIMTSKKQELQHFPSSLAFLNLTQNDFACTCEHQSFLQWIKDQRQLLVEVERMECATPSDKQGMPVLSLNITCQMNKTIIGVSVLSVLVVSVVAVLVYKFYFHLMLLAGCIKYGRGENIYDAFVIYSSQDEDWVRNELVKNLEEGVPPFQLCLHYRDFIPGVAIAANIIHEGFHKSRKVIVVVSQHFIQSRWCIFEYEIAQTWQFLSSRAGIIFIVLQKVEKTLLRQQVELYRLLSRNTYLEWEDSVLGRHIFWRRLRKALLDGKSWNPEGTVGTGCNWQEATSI
Target sequence (Q99836 whole entry, looked up): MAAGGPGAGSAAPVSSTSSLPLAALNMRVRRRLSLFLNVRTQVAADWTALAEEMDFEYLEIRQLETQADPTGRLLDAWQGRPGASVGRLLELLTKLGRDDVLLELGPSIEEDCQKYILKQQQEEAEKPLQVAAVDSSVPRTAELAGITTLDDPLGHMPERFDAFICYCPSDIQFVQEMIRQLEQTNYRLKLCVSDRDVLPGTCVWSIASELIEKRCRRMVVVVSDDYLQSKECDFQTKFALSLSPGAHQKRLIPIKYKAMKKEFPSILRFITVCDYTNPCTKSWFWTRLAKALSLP
TLR9-MyD88 block: inhibitors of TLR9-MyD88 association in cells, primary screen, cell-based, CHO, BLA complementation, fluorescence; inhibition, % at 4.98 µM; 0.21% of 340,000 active; Toll-like receptor 9 (Homo sapiens) + Myeloid differentiation primary response protein …; CCF4 FRET ratio;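 active = inhibition above the mean over all tested compounds plus 3 SD, cut at about 21% in these data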;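 also: 0% = DMSO only wells and 100% = clavulanate BLA inhibitor control wells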
NOD2-RIPK2 inh: NOD2-RIPK2 binding disruptors in cells, primary screen, fluorescence, CHO cells, BLA complementation; Receptor-interacting serine/threonine-protein kinase 2 (Homo sapiens), O43353; CCF4 ratio; inhibition, % at 4.98 µM; 0.38% of 360,000 active; in the data active = inhibition above about 21%;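 also: 0% = vehicle only and 100% = reference blocker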
ABHD5-PLIN5 conf: ABHD5-PLIN5 interaction inhibitors, confirmation, biochemical, luminescence; 67% of 2,200 active; inhibition, % at 4 µM; AID 651612, 2012; shares compounds with ABHD5 PLIN5 PPI; in the data active = inhibition above about 23%;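 also: 0% = DMSO vehicle wells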
HNF4 counter: HNF4 dimerization inhibitors, counter-screen for ABHD5-PLIN5 interaction inhibitor project, biochemical, split-luciferase complementation, luminescence | shares compounds with ABHD5 PLIN5 PPI | inhibition, % at 4 µM | 77% of 2,200 active | AID 651674, 2012;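 active = mean inhibition across replicate wells exceeding the computed hit threshold, cut at about 13% in these data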;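 also: light from luciferase halves that rejoin when HNF4 fusion proteins dimerize; 0% = DMSO only wells and the 100% control is not given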
NOD2 RIPK2 conf: NOD2-RIPK2 binding disruptors, retest, confirmation, fluorescence, CHO cells, BLA complementation, triplicate | inhibition, % at 4.98 µM | CCF4 FRET | 70% of 1,200 active | shares compounds with NOD2-RIPK2 inh | AID 624370, 2012;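 active = mean inhibition across replicates above a set limit taken from the earlier primary screen, cut at about 21% in these data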;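 also: 0% = DMSO-only wells and the high end = clavulanate BLA-blocked wells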
NOD2 BLA counter: hits BLA reporter in NOD2-RIPK2 inhibitor counterscreen | 57% of 1,200 active | inhibition, % at 4.98 µM | CHO BLA reporter, CCF4 FRET ratio | shares compounds with NOD2-RIPK2 inh;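 active = mean inhibition above the low-control mean inhibition plus three low-control SD, cut at about 11% in these data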;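 also: 0% = DMSO only wells and 100% = clavulanate high control wells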
An asterisk follows results filed as active; . = no result shown. Shown are actives, neighbours in structure and some others; about 1.2% of the full set was active somewhere.

SMILES	ABHD5 PLIN5 PPI	TLR4 MyD88 comp	TLR9-MyD88 block	NOD2-RIPK2 inh	ABHD5-PLIN5 conf	HNF4 counter	NOD2 RIPK2 conf	NOD2 BLA counter
Cc1nc([N+](=O)[O-])c(NCCO)n1Cc1ccccc1	2.5	1.0	3.2	-14.7	.	.	.	.
Cc1ccc(S(=O)(=O)SCCCSS(=O)(=O)c2ccc(C)cc2)cc1	13.0	.	1.5	36.1*	.	.	42.5*	2.5
CN(C)c1ccc(/C=C/C(=O)c2ccc3c(c2)OCO3)cc1	-0.9	.	18.9	54.9*	.	.	48.1*	54.6*
COc1ccc(NC(=O)C(c2ccc(C(F)(F)F)cc2)n2c(=O)c(-c3ccco3)nc3ccccc32)cc1 (stereo not drawn)	12.2	.	.	-7.6	.	.	.	.
Cc1cccc(N2C(=O)c3ccc(C(=O)Nc4ccccn4)cc3C2=O)c1	2.0	.	-15.9	-4.6	.	.	.	.
O=[N+]([O-])c1cccc(S(=O)(=O)Nc2ccccn2)c1	-4.5	.	-10.5	-0.8	.	.	.	.
CCOC(=O)C1=CC[C@@H](c2ccccc2)N(S(=O)(=O)c2ccc(C)cc2)[C@H]1C#N	57.7*	.	.	44.1*	29.7*	65.0*	15.6	-1.7
COc1ccc(C(=O)C(CN2CCOCC2)c2ccccc2)cc1F (stereo not drawn)	24.4*	-2.6	3.7	58.3*	9.5	63.0*	-4.2	-5.2
COc1ccc(CN(C(=O)/C=C/C(=O)c2ccc(OC)cc2O)C(C(=O)NC2CCCCC2)c2ccncc2)cc1 (stereo not drawn)	5.6	-27.7	-8.6	4.3	.	.	.	.
O=C1C=CC(O)(c2cc(=O)c3c(O)cc(O)cc3o2)C=C1	89.0*	-12.9	-2.2	30.3*	101.3*	106.1*	20.9	18.0*
Cc1ccc2cc(CN(CCO)Cc3nnnn3Cc3ccc(F)cc3)c(=O)[nH]c2c1	-6.7	-1.5	-5.7	0.3	.	.	.	.
C=CCOc1cccc(C(=O)/C=C2/C(=O)Nc3ccccc32)c1	65.1*	.	9.4	41.0*	80.1*	90.0*	39.2*	3.6
Nc1c(S(=O)(=O)c2ccccc2)csc1C(=O)O	2.2	1.8	-12.2	43.7*	.	.	-8.0	-4.0
COc1nc(N/N=C/c2ccc(-c3ccccc3[N+](=O)[O-])o2)nc(N2CCOCC2)n1	-15.4	0.9	-1.0	-0.4	.	.	.	.
O=[N+]([O-])c1ccc(S(=O)(=O)c2ccccc2)nc1	53.7*	.	3.1	77.8*	56.6*	108.7*	53.6*	13.1*
CN(C)CC1CCC/C(=C\c2ccc(OC(=O)c3ccc(Cl)cc3)cc2)C1=O (stereo not drawn)	5.0	.	-7.0	3.9	.	.	.	.
CCc1nc(C)cn1S(=O)(=O)c1ccc([N+](=O)[O-])cc1	-4.0	-7.0	-4.2	-0.7	.	.	.	.
CN(C)CCC(=O)N1C/C(=C/c2ccccc2)C(=O)/C(=C\c2ccccc2)C1	95.5*	.	3.4	61.2*	102.6*	106.4*	54.9*	-1.0
O=C1OCCN1CC(=O)N1CCc2c([nH]c3ccccc23)C1c1ccccn1 (stereo not drawn)	-8.2	-7.7	-12.6	22.1*	.	.	-11.8	-4.1
Cc1cccc(C)c1NS(=O)(=O)c1ccc(-c2cnc(C3CC3)o2)cc1	-7.9	.	-2.1	23.4*	.	.	9.8	-4.3
CN1C(=S)N(c2cccnc2)C(=O)/C1=C\c1ccc(N(C)C)cc1	1.7	-11.8	-2.4	-4.7	.	.	.	.
Cc1ccc(S(=O)(=O)c2ccc([N+](=O)[O-])cn2)cc1	48.5*	.	-4.6	70.5*	74.6*	112.3*	54.1*	-3.1
C=C1C(=O)[C@]23C[C@H]1CC[C@H]2[C@]1(C)[C@@H](OC(C)=O)CC[C@@](C)(C(=O)OC)[C@H]1C[C@@H]3OC(C)=O	55.9*	.	.	59.3*	70.7*	97.9*	55.5*	4.8
COc1cc(N2C(=O)C=CC2=O)c(OC)cc1Cl	38.7*	.	16.5	51.0*	43.9*	104.0*	80.5*	22.9*
O=C1C=CC2C3C(=O)N(c4ccccc4)C(=O)C3C1N2Cc1ccccc1 (stereo not drawn)	90.3*	.	7.8	67.6*	100.3*	103.1*	75.3*	-1.1
SMILES	ABHD5 PLIN5 PPI	TLR4 MyD88 comp	TLR9-MyD88 block	NOD2-RIPK2 inh	ABHD5-PLIN5 conf	HNF4 counter	NOD2 RIPK2 conf	NOD2 BLA counter
Cc1ccccc1N1CCN(C2CCCN(C(=O)c3ccsc3)C2)CC1 (stereo not drawn)	2.6	.	9.2	-23.1	.	.	.	.
COc1cc(C2NC(=O)CCC2[N+](=O)[O-])cc(Br)c1OC (stereo not drawn)	-1.3	.	11.9	13.6	.	.	.	.
CC(C)(C)NC(=O)C(c1ccccc1)n1c(=O)c(-c2cc3ccccc3[nH]2)nc2ccccc21 (stereo not drawn)	-7.1	.	.	42.8*	.	.	40.1*	64.5*
COc1ccc2c(c1)C(C)=CC(C)(C)N2S(=O)(=O)c1ccc(NC(C)=O)cc1	-0.1	.	-5.5	25.9*	.	.	14.1	-4.0
Cc1ccc(S(=O)(=O)N2CCCCC2)cc1NC(=O)Cn1cnnn1	1.8	.	6.0	-19.8	.	.	.	.
O=C(Nc1ccc2nc3n(c(=O)c2c1)CCCCC3)c1c(F)ccc([N+](=O)[O-])c1F	36.0*	.	10.9	22.7*	60.9*	56.1*	22.9*	-1.7
Cc1noc(C)c1NC(=O)N(C)C[C@H]1Oc2ccc(NS(=O)(=O)c3cccs3)cc2C(=O)N([C@H](C)CO)C[C@@H]1C	-7.6	.	-11.2	1.7	.	.	.	.
Cc1cc2nc(-c3nnnn3Cc3ccccc3)c(=O)[nH]c2cc1C	-2.1	.	.	23.3*	.	.	12.6	14.7*
O=c1[nH]c2cc3ccccc3cc2nc1-c1nnnn1Cc1ccccc1	-8.0	.	.	-1.5	.	.	.	.
C=C1C(=O)C23CCC4C(C)(C(=O)OC)CCCC4(C)C2CCC1(O)C3 (stereo not drawn)	72.0*	.	2.6	79.0*	.	.	87.6*	21.4*
CC(=O)Nc1ccc(N2C(=O)CSC2c2cccc(Br)c2)cc1 (stereo not drawn)	0.7	.	2.8	-2.9	.	.	.	.
O=C(N/N=C/c1ccccc1F)c1cc2c(ccc3ccccc32)o1	7.1	.	-7.8	-11.8	.	.	.	.
CC(=O)c1cccc(NC(=O)c2cccc3ccccc23)c1	2.4	.	9.8	6.8	.	.	.	.
